# Results: PubChem BioAssay AID1527 (The Scripps Research Institute Molecular Screening Center, 2009)
# Among all 290,000 compounds or so, about 2,600 (0.9%) were called active. The sample holds actives, similar compounds and a random draw of the others, so the mix is not that of the screen. Values without a mark were called inactive.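 The calls were made as follows: active = inhibition above the mean of all tested compounds plus 3 SD, cutoff set per screening run (cut at about 7.5% in these data); inactive = the rest.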
# Tested on: VIM-2 metallo-beta-lactamase (Pseudomonas aeruginosa)
# Test: VIM-2 metallo-beta-lactamase inhibitors, primary screen, biochemical, epi-absorbance readout, Pseudomonas aeruginosa enzyme (AID 1527);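 also: red hydrolysis product quenches plate fluorescence so inhibitors raise well fluorescence; 0% = enzyme with DMSO and 100% = DMSO without enzyme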
# Settings: purified VIM-2, nitrocefin hydrolysis, epi-absorbance fluorescence; at 5.6 µM; active compounds read high
row,SMILES,inhibition
1,COc1cc(-c2cc(C(=O)OCC(=O)Nc3ccc4c(c3)OCO4)c3ccccc3n2)cc(OC)c1OC,2.83%
2,O=c1oc2c(CN3CCCCC3)c(O)ccc2c2c1CCCCC2,-1.98%
3,O=C1CC(C(F)(F)C(F)(F)C(F)(F)C(F)(F)F)=Nc2ccccc2N1,-4.82%
4,Cc1c(C=O)c2ccccc2n1CCOc1ccccc1,-0.2%
5,CCS(=O)(=O)N1CCC(N2CCN(c3ccccc3)CC2)CC1,-1.31%
6,Cc1cccn2c(=O)c3cc(C(=O)NCCN4CCOCC4)c(=N)n(Cc4cccnc4)c3nc12,4.67%
7,CCN(CC)CCCNC(=O)c1cc2c(=O)[nH]c3ccc(C)cc3c2s1,11.4% (active)
8,COc1ccc(S(=O)(=O)N2CCN(C)CC2)c(C)c1,1.39%
9,Cc1ccc(NS(=O)(=O)c2cn(C)c(=O)n(C)c2=O)c(C)c1,-0.4%
10,Cc1cccc(-c2nc(Nc3ccc(O)cc3)c3ccccc3n2)c1,-0.38%
11,CN1CCN(Cc2c(C(=O)N3CCc4ccccc4C3)nc3ccc(Cl)cn23)CC1,1.36%
12,O=C(NCCN1CCOCC1)c1cc(-c2cccs2)nc2ccccc12,-0.14%
13,CCOC(=O)C1(Cc2ccccc2C)CCCN(C(=O)CN2C(=O)CSC2=O)C1 (stereo not drawn),-2.37%
14,CCN(CC)c1ccc(NC(=O)CCc2nnc3ccc(N4CCCCC4)nn23)c(C)c1,-1.16%
15,Cc1ccc2nc(C)c3c(c2c1)N(c1ccccc1)CC3,14.6% (active)
16,C[C@H](NC(=O)[C@@H]1Cc2ccccc2CN1C(=O)OC(C)(C)C)C(=O)NC1CCCC1,-2.43%
17,O=C1c2ccccc2C(=O)N1c1cccc2ccccc12,-0.93%
18,CN(C(=O)c1cccc([N+](=O)[O-])c1)c1ccccc1C(=O)NCc1ccccc1,-1.36%
19,Nc1c(C(=O)c2cccs2)sc2nsc(SCCN3CCCCC3)c12,13.6% (active)
20,COc1cccc(/C=C2\Sc3ccc(C(=O)NCC4CCCO4)cc3N(C)C2=O)c1 (stereo not drawn),2.03%
21,CN1CCN(C(=O)CCc2ncc(C(F)(F)F)cc2Cl)CC1,7.72% (active)
22,CCOc1cccc(-c2nn3c(-c4ccccn4)nnc3s2)c1,1.31%
23,COc1ccccc1N(C)C(=O)c1cc(S(=O)(=O)N2CCc3ccccc32)cn1C,-4.13%
24,COC(=O)c1ccccc1N=Nc1c(C)[nH][nH]c1=O,8.28% (active)

row,SMILES,inhibition
1,Cc1cc(N/N=C\c2ccc(Br)cc2)nc(-n2nc(C)cc2C)n1,-1.15%
2,Cc1cccc2c(=O)n3c(nc12)CCCCC3,-3.47%
3,O=C1/C(=C/c2cccs2)CCC1C1CCCC1 (stereo not drawn),-3.15%
4,Cc1cc(=O)oc2c3c(cc(OCC(=O)N[C@H](C(=O)O)c4ccccc4)c12)OC(C)(C)CC3,1.96%
5,COc1cc(-c2nn3c(-c4cccc(C)c4)nnc3s2)cc(OC)c1OC,14.8% (active)
6,COC(=O)CN1C(=O)[C@H]2[C@@H](C3CC3)N3C(=O)CN(Cc4ccc(-c5ccccc5)cc4)C(=O)[C@@]3(Cc3ccccc3)[C@H]2C1=O,-2.72%
7,COCCNc1cc(NCCOC)c([N+](=O)[O-])cc1[N+](=O)[O-],-3.48%
8,COc1ccc(COC(=O)c2ccc(Cl)c(S(=O)(=O)N3CCOCC3)c2)cc1F,-3.64%
9,Cc1ccc(-n2c(C)cc(C(=O)CSc3nnc4ccccn34)c2C)cc1,1.89%
10,O=Cc1c(Nc2ccccc2Cl)nc2ccccn2c1=O,0.26%
11,Cn1c(C(=O)NCCN2CCc3ccccc3C2)cc2c(=O)[nH]c3ccccc3c21,6.06%
12,COC(=O)c1ccc(-c2noc(CN(Cc3ccccn3)CC3CCCO3)n2)cc1 (stereo not drawn),19.8% (active)
13,CC1(C)Cc2c(sc(NC(=O)C(=O)NCC3CCCO3)c2C(=O)O)CO1 (stereo not drawn),-1.53%
14,COc1ccc(/C=C2\SC(=S)N(CCC(=O)Nc3ccccn3)C2=O)cc1OC,-0.57%
15,CN1CCN(Cc2c(O)ccc3c2oc(=O)c2ccccc23)CC1,12% (active)
16,CC(C)[C@H](NC(=O)N1CC(=O)Nc2ccccc21)C(=O)N[C@@H](Cc1c[nH]c2ccccc12)C(=O)O,-2.42%
17,CCCc1nn2c(=O)cc(CSCC(=O)Nc3cccc(C)c3)nc2s1,0.24%
18,NS(=O)(=O)c1ccc(NC(=O)COC(=O)c2cc3ccccc3oc2=O)cc1,0.95%
19,CCOC(=O)C1(Cc2ccccc2C)CCCN(C(=O)CCc2c(C)noc2C)C1 (stereo not drawn),0.38%
20,CCn1c(Cc2ccc(OC)cc2)nnc1SCC(=O)Nc1ccc(N2CCOCC2)cc1,-1.86%
21,COc1ccc(OC)c(-n2c(-c3ccn[nH]3)n[nH]c2=S)c1,-0.56%
22,Cc1ccccc1NC(=O)C1CCCN(C(=O)NCc2ccccc2)C1 (stereo not drawn),-2.35%
23,Cc1ccc(N(CC(=O)NCC2CCCO2)C(=O)CNS(=O)(=O)c2ccc(Cl)cc2)cc1 (stereo not drawn),-3.97%
24,CCn1c(C(O)c2cc(OC)ccc2OC)nc2ccccc21 (stereo not drawn),-0.51%

row,SMILES,inhibition
1,C=CCOc1cccc(C2C(C(=O)c3ccc(C)o3)=C(O)C(=O)N2CCCn2ccnc2)c1 (stereo not drawn),-2.31%
2,Cc1c(C)c2c(OCC(=O)NCCCO)cc3c(c2oc1=O)CCC(C)(C)O3,1.34%
3,Cc1ccc(CNC(=O)C2CCCN2S(=O)(=O)c2ccc3c(c2)C(C)(C)C(=O)N3C)cc1 (stereo not drawn),-0.78%
4,COc1ccc(N2CCN(C(=O)c3ccccc3NC(=O)C3=C(C)OCCS3)CC2)cc1,-0.86%
5,S=c1[nH]nc(COc2ccccc2)n1-c1ccccc1,-1.69%
6,CN1C(=O)c2cccc3c(N)ccc(c23)C1=O,50.1% (active)
7,CN(C(=O)c1cc2c(=O)n3ccccc3nc2s1)C1CCCCC1,3.44%
8,COc1ccc(CN2CC(C(=O)NC3CCCCC3)CC2=O)cc1 (stereo not drawn),0.64%
9,COCCCNC(=O)[C@H]1N2C(=O)c3ccccc3C2SC1(C)C (stereo partly drawn),0.11%
10,COc1cc(NC(=O)CCNC(=O)Cn2ccc3ccccc3c2=O)cc(OC)c1OC,-1.82%
11,CCCc1cc(=O)oc2cc(OCC(=O)Nc3ccc(CN4CCOCC4)cc3)c(Cl)cc12,0.28%
12,CCn1cc(CN2CCC(C(=O)Nc3cccc(-c4cccc(Cl)c4)c3)CC2)c(C)n1,-1.75%
13,CCOc1cc(/C=C2\SC(N3CCCC(C)C3)=NC2=O)ccc1O (stereo not drawn),14.7% (active)
14,Cc1cc2nc3c(=O)n(Cc4ccccc4)c(=O)[nH]c3nc2cc1N,13.2% (active)
15,CN(C)/C=C1/C(=O)Nc2ccccc21,-0.22%
16,O=C1C2C3C=CC(C4CC34)C2C(=O)N1/N=C/c1ccc(-c2ccccc2[N+](=O)[O-])o1 (stereo not drawn),-0.54%
17,COCCCNC(=S)NNC(=O)C(O)(c1ccccc1)c1ccccc1,2.9%
18,CC(C)(C)NC(=O)CSC(=Nc1ccccc1F)NC#N,-1.17%
19,O=C(C1CCN(S(=O)(=O)c2ccc(Br)s2)CC1)N1CCN(c2ccccc2)CC1,-3.44%
20,Cc1cccc(N2C(=O)c3cccnc3C2=O)c1,-0.49%
21,O=C(COc1ccccc1[N+](=O)[O-])NC1CC1,-2.67%
22,Cn1c(-c2sc3cc(C(F)(F)F)cnc3c2-c2ccccc2)n[nH]c1=S,-7.11%
23,Cc1cc(=O)oc2c(C)c(OCC(=O)NCCc3ccc(S(N)(=O)=O)cc3)ccc12,10.4% (active)
24,CC(=O)c1cccc(NC(=O)COc2ccc(S(=O)(=O)N3CCOCC3)cc2)c1,-2.94%

row,SMILES,inhibition
1,CCCNC(=O)CCc1c(C)nc2c(c(C)nn2-c2ccccc2)c1C,-3.85%
2,COc1ccc(NS(=O)(=O)c2cc3c(cc2C)N(C(C)=O)CCO3)cc1,-3.48%
3,CCCCC(CC(C)O)c1n[nH]c(=S)n1-c1ccccc1 (stereo not drawn),-4.22%
4,Cc1nn(-c2ccccc2)c(C)c1NC(=O)COc1ccc(Cl)cc1Cl,-1.49%
5,O=C(CCC(=O)N/N=C/c1ccc(Br)o1)N/N=C/c1ccc(Br)o1,-1.34%
6,CN1CCN(c2nc(Nc3ccc(O)cc3)nc3ccccc23)CC1,12.2% (active)
7,Cc1ccc(NC(=O)CSc2cccc3cccnc23)c(C)c1,-0.55%
8,CC(=O)Nc1ccccc1Sc1ccc2c3c(cccc13)C(=O)N(c1ccc(C)cc1)C2=O,-3.98%
9,O=C(CNC(=O)OCc1ccccc1)Oc1cc2oc(=O)cc(-c3ccccc3)c2cc1Cl,2.38%
10,CCCc1cc(=O)oc2c(C)c(OCC(=O)N3CCC(C(=O)O)CC3)ccc12,-1.65%
11,CCOc1ccccc1-c1nc(CN2CCC(C(=O)N3CCOCC3)CC2)c(C)o1,-1.39%
12,Cc1ccc(Oc2nc3ccccc3n3c(C)nnc23)cc1,0.26%
13,CC(C)(C)CC(=O)Nc1nnc(SCC(=O)NCc2cccs2)s1,20.2% (active)
14,CC(=O)c1ccc2c(ccc3ccccc32)c1,-0.35%
15,C/C(=N\Nc1ncc(Cl)cc1Cl)c1cccs1,-1.51%
16,COc1ccc(C(CNC(=O)COc2ccccc2OC)N2CCCCC2)cc1 (stereo not drawn),-0.07%
17,Cc1cc(=O)oc2cc(OCCC[n+]3ccccc3)ccc12,8.33% (active)
18,Cc1cc(OCCCN2CCN(Cc3ccccc3)CC2)ccc1[N+](=O)[O-],8.13% (active)
19,COc1ccc(-c2nn(C)c(=O)c3ccccc23)cc1CNC(=O)C1CCCCC1,8.72% (active)
20,COc1ccccc1OCCn1c(SCC(N)=O)nc2ccccc21,-0.1%
21,Cc1cc(OCCCCOc2ccc(C#N)cc2)ccc1[N+](=O)[O-],-2.44%
